YjeE inh: qHTS Assay for Inhibitors of YjeE. purified YjeE enzyme, qHTS inhibition assay. Potency, µM. 71,000 compounds, 0.05% hits. AID 605, 2007
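Fluorescence polarization of a BODIPY Texas Red–ADP probe (2 uM) bound to purified YjeE (10 uM) was read after 15 min room-temperature incubation with compounds. Loss of polarization marks inhibitors; ADP serves as titrated control.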
BRCT inh red: qHTS Assay for Inhibitors of BRCT-Phosphoprotein Interaction (Red Fluorophore); BRCT-phosphopeptide binding, red fluorescence polarization; Potency, µM (titrated, usually from 76.9 µM), for the others: at the top dose activity change, negative = inhibition, most hits filed as inhibitors; 75,000 compounds, 0.03% hits; also: % is scaled to controls: 0 for no effect and ±100 for the full control effect
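Rhodamine-labelled pBACH1 10-mer (100 nM) bound to BRCT domain (100 nM) at pH 7.3; compounds incubated 12 min room temperature, polarization read. Free peptide defines full inhibition; unlabelled decapeptide titrated as control.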
DNA Pol III inh: qHTS Assay for Inhibitors of DNA Polymerase III Holoenzyme System. reconstituted DNA polymerase III holoenzyme replication, biochemical. Potency, µM (top dose mostly 57.1 µM), inactives show top-dose activity change, negative = inhibition. 71,000 compounds, 0.25% hits; also: potency is read from the fitted curve at half-maximal effect; % is scaled to controls: 0 for no effect and ±100 for the full control effect
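Reconstituted *E. coli* holoenzyme (0.35 nM Pol III, 1 nM beta, 154 nM SSB, 2 nM primase) was preincubated with compound for 15 min at RT. Synthesis on 1.4 nM ssM13Gori ran 35 min, then was stopped with PicoGreen/EDTA and read as dsDNA fluorescence.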
Hsp90 Hop PPI: qHTS Assay for Disrupters of an Hsp90 Co-Chaperone Interaction. Potency, µM (top dose mostly 57 µM), for the others: at the highest dose activity change, negative = inhibition. 71,000 compounds, 0.44% hits. Hsp90 C-terminal peptide / TPR2A (Hop) interaction, human. AlphaScreen TPR2A-His6 binding biotin-Hsp90 C-terminal peptide; active = well fitted curve in either direction with a large enough effect; inconclusive = small, poorly fitted or top-dose-only effect, or another doubt; also: potency is read from the fitted curve at half-maximal effect; % is scaled to controls: 0 for no effect and ±100 for the full control effect
BRCT PPI green: qHTS Assay for Inhibitors of BRCT-Phosphoprotein Interaction (Green Fluorophore); BRCA1 BRCT-phosphopeptide binding, green fluorescence polarization; Potency, µM (series often up to 76.9 µM), for inactives: at the top dose activity change, negative = inhibition, most hits filed as inhibitors; 75,000 compounds, 0.05% hits; AID 875, 2007;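 also: potency is read from the fitted curve at half-maximal effect; plate controls were peptide without protein for full effect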
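Compounds were incubated for 12 min at room temperature with a complex of 100 nM fluorescein-tagged pBACH1 decapeptide and 250 nM His-tagged BRCT protein. Buffer was phosphate pH 7.3 with EDTA, DTT and Tween 20. Disruption of binding lowers the polarization signal.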
Tau filament bind: qHTS Assay for Tau Filament Binding; Potency, µM (titrated, usually from 57.1 µM), without a hit: at the top dose activity change, negative = inhibition; 71,000 compounds, 2% hits; AID 596, 2007; recombinant tau filaments, thioflavin S fluorescence, 15 h; filaments grown with octadecylsulfate alongside compound; Microtubule-associated protein tau (Homo sapiens), P10636;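 also: potency is read from the fitted curve at half-maximal effect; % is scaled to controls: 0 for no effect and ±100 for the full control effect; actives lower thioflavin S fluorescence by blocking filaments or displacing dye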
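Quantitative HTS: thioflavine S signal from ODS-induced tau filaments, excited at 450 nm, emission 510 nm. Conditions: 1 uM tau, 30 uM ODS, 15 h at 37 C, pH 7.4.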
* = called active by the depositor; ! = not active in a repeat; [ ] = remark or other dose. A selection: hits, their analogues and other compounds. The true share with any hit is near 2.3%. Unless noted, calls follow the shape of the dose curve; as a rule, active = well fitted curve in the direction sought with a large enough effect; inconclusive = small, poorly fitted or top-dose-only effect, or another doubt; inactive = no such curve, though single readings can be large; an effect the other way counts as inactive or inconclusive.

Screening CCCCOC(=O)CN1C(=O)c2ccc(C(=O)OCCCC)cc2C1=O returned YjeE inh inactive, BRCT inh red -1.6%, DNA Pol III inh -2.4%, Hsp90 Hop PPI 25.1µM*, BRCT PPI green 3.1% and Tau filament bind -1.5%.
For Cc1cc(O)ccc1Nc1nc2ccccc2nc1Nc1ccc(O)cc1C the results were YjeE inh inactive, BRCT inh red 0.0%, DNA Pol III inh 0.0%, Hsp90 Hop PPI -16.9%, BRCT PPI green 0.0% and Tau filament bind 7.94µM*.
For COc1cc(CNc2ccc3[nH]c(=O)[nH]c3c2)cc(Cl)c1OCC(=O)NC(C)(C)C the results were YjeE inh inactive, BRCT inh red -0.9%, DNA Pol III inh -7.8%, Hsp90 Hop PPI -14.7%, BRCT PPI green -2.0% and Tau filament bind 10µM*.
For COc1ccc(-n2c(=O)c(-c3ccc(Cl)cc3)nc3cnc(N4CCNCC4)nc32)cc1 the results were YjeE inh inactive, BRCT inh red 1.8%, DNA Pol III inh -9.5%, Hsp90 Hop PPI 4.5%, BRCT PPI green 0.8% and Tau filament bind 3.98µM*.
Screening CC(C)Oc1ccc(C2c3c(oc4ccccc4c3=O)C(=O)N2CCCN2CCOCC2)cc1 (centres undefined) returned YjeE inh inactive, BRCT inh red 1.6%, DNA Pol III inh -1.4%, Hsp90 Hop PPI -6.0%, BRCT PPI green -2.2% and Tau filament bind 15.8µM*.
Screening CN1CCN(c2ncc3nc(-c4ccc(Cl)cc4)c(=O)n(CCC#N)c3n2)CC1 returned YjeE inh inactive, BRCT inh red -0.9%, DNA Pol III inh -7.5%, Hsp90 Hop PPI 7.5%, BRCT PPI green -0.5% and Tau filament bind 3.16µM*.
FC(F)(F)c1cc(-c2ccccc2)nc(NCC2CCCO2)n1 (centres undefined) was read as YjeE inh inactive, BRCT inh red -0.9%, DNA Pol III inh 1.3%, Hsp90 Hop PPI 31.6µM*, BRCT PPI green -2.9% and Tau filament bind -24.9%.
Screening CC(=O)OCC(=O)[C@@]1(O)CCC2C3CC[C@H]4CC(O)CC[C@@]4(C)C3C(=O)C[C@]21C (some centres undefined) returned BRCT inh red 0.6% and BRCT PPI green -3.0%.
Screening c1ccc(C[n+]2cccc(-c3cc4ccccc4[nH]3)c2)cc1 returned YjeE inh inactive, BRCT inh red 1.1%[15.4 µM], DNA Pol III inh -7.8%[11.4 µM], Hsp90 Hop PPI -2.4%[11 µM], BRCT PPI green -2.1%[15.4 µM] and Tau filament bind 0.316µM*.
`CC(C)(C)c1cc(CN2CCCC(O)C2)c(O)c(C(C)(C)C)c1` (centres undefined) gave YjeE inh inactive, BRCT inh red -1.2%, DNA Pol III inh -5.6%[11.4 µM], Hsp90 Hop PPI -9.2%[11 µM], BRCT PPI green -3.7% and Tau filament bind 5.01µM*.
For CCOC(=O)COc1cccc2c(=O)n(CC(=O)NCc3ccc4c(c3)OCO4)ccc12 the results were YjeE inh inactive, BRCT inh red -0.6%, DNA Pol III inh -11.1%, Hsp90 Hop PPI 3.2%, BRCT PPI green -1.6% and Tau filament bind 27.2%.
`COc1ccc(-c2nc3cnc(N4CCNCC4)nc3n(-c3ccc(OC)cc3)c2=O)cc1` gave YjeE inh inactive, BRCT inh red -1.9%, DNA Pol III inh -11.9%, Hsp90 Hop PPI 0.2%, BRCT PPI green -0.5% and Tau filament bind 130.4%.
Screening O=S(=O)(c1cccc2nsnc12)N1CCc2ccccc2C1 returned YjeE inh inactive, BRCT inh red 1.1%, DNA Pol III inh 2.3%, Hsp90 Hop PPI -7.2%, BRCT PPI green -2.0% and Tau filament bind 20µM*.
Nc1ccccc1-c1nnc(SCc2ccccc2F)[nH]c1=O was read as YjeE inh inactive, BRCT inh red -0.6%, DNA Pol III inh -0.4%, Hsp90 Hop PPI -2.0%, BRCT PPI green -1.5% and Tau filament bind 15.8µM*.
COc1ccc2c(c1)OC1(O)COc3cc(OC)c(OC)cc3C1=C2 (centres undefined) was read as BRCT inh red 0.6% and BRCT PPI green -0.2%.
Cc1ccc(-c2cc(-c3ccccc3)c(C#N)c(N)n2)o1 was read as YjeE inh inactive, BRCT inh red -0.6%, DNA Pol III inh -4.4%, Hsp90 Hop PPI inconclusive, BRCT PPI green 1.9% and Tau filament bind 3.16µM*.
C=CC1CO1 (centres undefined) was read as YjeE inh inactive, BRCT inh red 0.9%, DNA Pol III inh -1.9%, Hsp90 Hop PPI -3.6%, BRCT PPI green -0.5% and Tau filament bind 6.0%.
For Oc1ccc(COCc2ccccc2)c2cccnc12 the results were YjeE inh inactive, BRCT inh red -0.2%, DNA Pol III inh -4.7%, Hsp90 Hop PPI 25.1µM*, BRCT PPI green 1.1% and Tau filament bind -13.1%.
Screening CCN(CC)c1ccc2c(c1)CCCN2 returned YjeE inh inactive, BRCT inh red 0.7%, DNA Pol III inh -5.0%, Hsp90 Hop PPI 15.8µM*, BRCT PPI green -4.4% and Tau filament bind 25.1µM*.
For Cc1ccc(N(C)C)cc1 the results were YjeE inh inactive, BRCT inh red 0.3%, DNA Pol III inh 2.5%, Hsp90 Hop PPI -15.8%, BRCT PPI green -3.6% and Tau filament bind -9.5%.
For CC(=O)SC1CC2=CC(=O)CC[C@@]2(C)C2CC[C@@]3(C)[C@@H](CC[C@@]34CCC(=O)O4)C12 (some centres undefined) the results were BRCT inh red 1.2% and BRCT PPI green 0.7%[3.08 µM].
`Cc1cc(-c2nnc(-c3ccccc3)c(-c3ccccc3)n2)c(C)o1` gave YjeE inh inactive, BRCT inh red 0.5%, DNA Pol III inh -2.3%, Hsp90 Hop PPI -20.6%, BRCT PPI green 3.5% and Tau filament bind 15.8µM*.
For Cc1cc(C)n(-c2nncc(-c3ccccc3)n2)n1 the results were YjeE inh inactive, BRCT inh red 1.4%, DNA Pol III inh -5.0%, Hsp90 Hop PPI -26.5%, BRCT PPI green -5.2% and Tau filament bind 15.8µM*.
N[C@H](CCC(=O)N[C@H](CSN=O)C(=O)NCC(=O)O)C(=O)O was read as YjeE inh inactive, BRCT inh red -4.6%, DNA Pol III inh -2.8%, Hsp90 Hop PPI -4.7%, BRCT PPI green 0.7% and Tau filament bind inconclusive.
For COc1cccc(Nc2ncc3nc(C)c(=O)n(C)c3n2)c1 the results were YjeE inh inactive, BRCT inh red 0.6%, DNA Pol III inh -5.8%, Hsp90 Hop PPI -22.4%, BRCT PPI green -2.2% and Tau filament bind 12.6µM*.

Screens: PubChem BioAssay, National Center for Advancing Translational Sciences (NCATS)
